This passage reports growth results from PubChem BioAssay (NCI).

Compounds without any hit were thinned out: in the full panel of roughly 83,000, 20% have a hit.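 Assay: single dose, 48 h. Readout: percent growth (0 = no net growth; negative = cell death). Active: <10.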 A number with no mark means an inactive call. Calls of active or inactive are those of the source.

For this experiment, the system named is HOP-62 NSCLC. Put plainly: NCI-60 one-dose screen, 48 h (100 = growth as untreated, 0 = no growth, -100 = all killed). Particulars: 10 µM unless noted. On the procedure:
Growth inhibition of the HOP-62 human Non-Small Cell Lung tumor cell line is measured as a screen for anti-cancer activity. Cells are grown in 96 well plates and exposed to the test compound for 48 hours. Compounds are tested at a single concentration, which is 10^-5 M for most compounds. The reported endpoint is percent growth (GI% or GIPRCNT), where numbers from 0 - 100% represent growth inhibition, and numbers from -100% - 0 represent cell death. For example, a value of 40 represents 60% growth inhibition. A value of 0 means no net growth occurred over the course of the experiment. A value of -40 indicates 40% of cells at the beginning of the experiment died by the end of the experiment. A value of -100 means all cells are dead at the end of the experiment.
NCI-60 Human Tumor Cell Lines Screen was performed using the standard one-dose NCI protocol, which is described in more detail at https://dtp.cancer.gov/discovery_development/nci-60/default.htm.
Compounds with GIPRCNT values below 10 were considered active. Activity score was based on GIPRCNT using the following formula: […]
Score is 0 for GIPRCNT values of 100 or above, 50 for GIPRCNT values of 0, and 100 for GIPRCNT values of -100.
`O=C(Nc1cccc(-n2cnc3cc(-c4ccc(O)cc4)ccc32)c1)C1CC1`: the growth was 44.7%.
Next, `CC1(C)CC[C@]2(C(=O)O)CC[C@]3(C)C(=CCC4[C@@]5(C)C[C@@H](O)[C@@H]6OC(c7ccccc7Br)OC[C@@]6(C)C5CC[C@]43C)C2C1` (stereo not given in full): 30.3%.
In the case of `O=C(NN1C(=O)/C(=C/C=C/c2ccc([N+](=O)[O-])o2)SC1=S)c1ccc(Cl)cc1`, the growth is -98.8% (active).
As for `COc1cc(-c2cc(-c3cccc(OCC(=O)O)c3)[nH]c(=O)c2C#N)cc(OC)c1OC`, the figure is 99.1%; as for `Cn1cc(-c2cc(N)n3nc(-c4c[nH]c5ccccc45)cc3n2)c2cc(Br)cnc21`, -51.2% (active).
Next, `Cc1ccc(S(=O)(=O)c2nc(S(=O)(=O)c3ccc(C)cc3)c(N3CCC(O)CC3)s2)cc1`: 97.5%; `NS(=O)(=O)c1ccc(NNC(=O)CCC(=O)c2ccccc2)cc1`: 100%.
Next, `CCN1CCN(Cc2ccc(C(=O)Nc3cccc(C#Cc4cccc5[nH]nc(N)c45)c3)cc2C(F)(F)F)CC1`: -66.1% (active); `C=C1CCC2C3(C)COC(c4cccs4)OC3CCC2(C)C1CC(Sc1ccccc1)C1=CCOC1=O` (stereo not given): 118%.
Turning to `C#C[C@]1(O)CC[C@H]2[C@@H]3CC=C4c5sc(-c6ccc(O)c(O)c6)nc5CC[C@]4(C)[C@H]3CC[C@@]21C`, the growth is -83.1% (active).
As for `N/C(=N\c1nc2ccccc2s1)NC(=O)Nc1ccccc1Br`, the figure is -19.3% (active); as for `CCOP(=O)(OCCCl)c1nc(-c2ccc(C)cc2)oc1NCc1ccccc1` (stereo not given), 93.9%.
As for `CC(C)C(C(=O)O)n1c(O)c(/C=C2/C=c3cc4c(cc3=NC2=O)OCO4)sc1=S` (stereo not given), the figure is 115%; as for `CC(=O)Oc1ccccc1C(=O)[Se]C(=NC1CCCCC1)NC1CCCCC1`, -87% (active); as for `O=C(O)Cn1c(O)c(/C=C2/C=c3cc4c(cc3=NC2=O)OCCO4)sc1=S`, 105%.
As for `COc1cc(CNC(=O)/C=C/c2ccc3c(c2)OCO3)ccc1OCc1cn(-c2ccc([N+](=O)[O-])cc2)nn1`, the figure is 77.8%; as for `CCCCCCCCOc1cccc(S(=O)(=O)Nc2ccc(C)cc2C(=O)O)c1`, 99.8%.
Regarding `CCOC(=O)C1=C(N)N(c2ccccc2)C2=C(C(=O)CC(C)(C)C2)C1c1ccccc1Cl` (stereo not given), the growth was 94.1%.
Next, `COc1cc(OC)cc(C(=O)Nc2cccc(-c3cn(-c4ccc(S(N)(=O)=O)cc4)nn3)c2)c1`: 6.62% (active); `CCN(CC)c1ccnc(CNCCSC(c2ccccc2)(c2ccccc2)c2ccc(OC)cc2)c1`: -10.2% (active).
For the compound `Cc1ccc(Cc2cnc(NC(=O)c3ccc(/C=C4\SC(=S)N(C)C4=O)cc3)s2)cc1`, the growth was 46.4%.
Next, `Cc1ccc(-c2nc(C#N)c(S(=O)(=O)N3CCN(S(=O)(=O)c4ccc(Cl)cc4)CC3)o2)cc1`: 63%; `O=C(NNc1nc2cc(F)ccc2n2c(C(=O)N3CCN(C4CC4)CC3)ccc12)c1ncccn1`: 20%.
Next, `C/C(=N\Nc1ccc(S(N)(=O)=O)cc1)c1ccc(N=Nc2c(Nc3ccccc3)[nH][nH]c2=O)cc1`: -17.8% (active); `COc1ccc2[nH]cc(-c3nc(N)nnc3-c3cn(C)c4ncccc34)c2c1`: 62.4%.
As for `O=c1oc2ccccc2cc1-c1csc(N=Nc2c(O)[nH]c3ccc(Cl)cc23)n1`, the figure is 101%; as for `Cn1cc(-c2nnc(N)nc2-c2c[nH]c3ccc(F)cc23)c2cccnc21`, 49.2%; as for `CCN(CC)c1ccc(/C=N/Nc2nc(-c3ccc(Br)cc3)cs2)c(O)c1`, 110%.
Turning to `COc1cc(C2CC(c3cc(OC)c(OC)c(OC)c3)=NN2c2ccccc2)ccc1OCc1ccc(C)cc1` (stereo not given), the growth is 99.6%.
As for `Cc1ccc(NC(=O)[C@]23CCC(C)(C)CC2C2=CCC4[C@@]5(C)C[C@@H](O)[C@H](O)[C@@](C)(CO)C5CC[C@@]4(C)[C@]2(C)CC3)cc1` (stereo not given in full), the growth was 47.2%.
As for `CC(=O)N1CCN(Cc2ccc3c(NNC(=O)c4cnccn4)nc4cc(F)ccc4n23)CC1`, the figure is 15.4%.
As for `O=C1/C(=C/C2=Cc3ccccc3OC2)SC(=S)N1c1ccccc1F`, the figure is 101%; as for `Cc1ccc(S(=O)(=O)c2nc(S(=O)(=O)c3ccc(C)cc3)c(N3CCN(C)CC3)s2)cc1`, 99.9%; as for `COc1cc(/C=C/C(=O)c2ccc(C)cc2)ccc1Oc1nc(Nc2ccc(F)cc2)nc(N(C)C)n1`, 86.4%.
For `C#CCOc1ccc(/C=N/Nc2nc(-c3ccc(Cl)cc3)cs2)cc1OC`, the growth was 84.7%.
As for `Cc1ccc(C2CC(c3ccc(S(=O)(=O)NCCNc4nc(Nc5ccc(F)cc5)nc(N(C)C)n4)cc3)=Nc3c(N)nc(N)nc3N2)cc1` (stereo not given), the figure is 87.7%.
Consider `O=C1CC(Sc2n[nH]c(-c3ccncc3)n2)C(=O)N1c1ccc(Br)cc1` (stereo not given), for which the growth is 98.9%.
Next, `O=C(/C=C/c1cccc(OCc2ccc(F)cc2)c1)c1nc2ccccc2[nH]1`: 71.1%; `CC1(C)CC[C@]2(C(=O)O)CC[C@]3(C)C(=CCC4[C@@]5(C)C[C@@H](O)[C@@H]6OC(c7ccc(F)cc7)OC[C@@]6(C)C5CC[C@]43C)C2C1` (stereo not given in full): 47.5%.
As to `CN(C)CCn1c2ccccc2c2nc3ccc([N+](=O)[O-])cc3nc21`, the growth was -19.3% (active).
